Measurements from PubChem BioAssay.
Activity calls are given as the source filed them.

How the values were obtained:
[1] = binders of probe aFSTL3 on microarray, primary screen, stem cell growth factor project, biochemical, small-molecule microarray, fluorescence 635/667 (AID 1064); conditions: higher = more signal;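 also: measures binding of the biotinylated anti-FSTL3 antibody to printed compounds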
[2] = binders from COS7 lysate, DM2A8 probe, primary screen, torsin A project, cell lysate, small-molecule microarray, fluorescence 635/667 (AID 1065); conditions: higher = more signal, COS7 lysate expressing mutant human TOR1A
[3] = binders of probe aFGF2 on microarray, primary screen, stem cell growth factor project, biochemical, small-molecule microarray, fluorescence 635/667 (AID 1067); conditions: higher = more signal;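 also: measures binding of biotinylated aFGF2 protein to printed compounds on slides; z-score merges feature fluorescence and signal-to-noise across triplicate slides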
[4] = binders of probe aFGF10 on microarray, primary screen, stem cell growth factor project, biochemical, small-molecule microarray, fluorescence 635/667 (AID 1071); conditions: higher = more signal;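 also: score merges 667 nm spot intensity and signal to noise from triplicate slides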
[5] = molecular target: Neurogenic locus notch homolog protein 2 (Homo sapiens) (UniProt Q04721); assay: Notch2 binders on small-molecule microarrays, primary screen, biochemical, small-molecule microarray, 635 nm fluorescence, stem cell growth factors (AID 1073); conditions: Notch2 binding, higher = more signal
[6] = molecular target: Pro-neuregulin-1, membrane-bound isoform (Homo sapiens) (UniProt Q02297); assay: NRG1 binders on small-molecule microarrays, primary screen, psychiatric disease protein project, biochemical, small-molecule microarray, fluorescence 635/667 (AID 1075); conditions: NRG1 binding, 635 nm fluorescence, higher = more signal;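 also: score combines 667 nm spot fluorescence with signal to noise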
[7] = system: Neuregulin-1 EGF-like domain; assay: binders of neuregulin-1 EGF-like domain, primary screen, biochemical, small-molecule microarray, 635 nm fluorescence (AID 1081); conditions: small-molecule microarray binding, higher = more signal;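 also: binding of the protein to compounds printed on small-molecule microarray slides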
[8] = FRG1 promoter luciferase signal modulators, primary screen, FRG1 inhibition for FSHD, cell-based, C2C12 myotubes, firefly/Renilla luciferase, luminescence (AID 1084); conditions: higher = more signal, called active from +8 up or from −8 down
[9] = binders of probe aFST on microarray, primary screen, stem cell growth factor project, biochemical, small-molecule microarray, fluorescence 635/667 (AID 1086); conditions: higher = more signal;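 also: score merges 667 nm fluorescence with signal-to-noise of each printed compound spot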
[10] = binders of probe aHhip on microarray, primary screen, stem cell growth factor project, biochemical, small-molecule microarray, fluorescence 635/667 (AID 1087); conditions: higher = more signal;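 also: score merges spot fluorescence at 667nm with spot signal to noise ratio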
[11] = system: PRMT1 (protein arginine N-methyltransferase 1); assay: PRMT1 binders on small-molecule microarrays, primary screen, biochemical, small-molecule microarray, 635 nm fluorescence (AID 1088); conditions: small-molecule microarray binding, higher = more signal;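 also: binding of Prmt1 protein to compounds spotted on small-molecule microarray slides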
[12] = yeast growth modulation, basal conditions, primary screen, YJM789 clinical isolate, OD600, 24 h (AID 1089);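 also: growth of clinical yeast isolate S. cerevisiae YJM 789 seeded 1000 cells per well; test concentration not given here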; conditions: S. cerevisiae YJM789 growth, higher = more signal, called active from +8 up or from −8 down
[13] = fission yeast growth modulation, primary screen, strain 972, OD600, 24 h, no modulator (AID 1090);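 also: basal condition with compound alone and no growth modifier present; test concentration not given here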; conditions: S. pombe 972 growth, higher = more signal, called active from +8 up or from −8 down
[14] = S. cerevisiae growth modulation with rapamycin, primary screen, strain BY4716, OD600, 96 h (AID 1091); conditions: higher = more signal, called active from +8 up or from −8 down; also: test concentration not given here
[15] = molecular target: Torsin-1A-interacting protein 2 (Homo sapiens) (UniProt Q8NFQ8); assay: LULL1 binders on small-molecule microarray, primary screen, cell lysate, human LULL1 lysate, 635/667 nm fluorescence (AID 1092); conditions: hLULL1 lysate binding, 635 nm fluorescence, higher = more signal;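 also: probe is lysate of COS7 cells overexpressing human LULL1; score merges per-feature 667 nm fluorescence with signal-to-noise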
[16] = E. coli growth modulation, two-sided OD650, primary screen, E. coli filamentation project, strain DRC41, 24 h (AID 1093); conditions: OD650, 24 h, higher = more signal, called active from +8 up or from −8 down;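 also: MC1000 strain lacking acrAB efflux and sulA so SOS filamentation is blocked; test concentration not given here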
[17] = small-molecule microarray binders of probe aLefty2, primary screen, biochemical, biotinylated probe, 635/667 nm fluorescence (AID 1094); conditions: higher = more signal;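 also: score merges spot fluorescence near 667 nm with spot signal-to-noise ratio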
[18] = system: Noggin (protein binding on small-molecule microarray); assay: Noggin binders on small-molecule microarray, primary screen, biochemical, 635/667 nm fluorescence (AID 1095); conditions: 635 nm fluorescence, higher = more signal;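 also: score merges 667 nm feature fluorescence with signal to noise over triplicate slides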
[19] = molecular target: Neurogenic locus notch homolog protein 3 (Homo sapiens) (UniProt Q9UM47); assay: NOTCH3 binders on small-molecule microarray, primary screen, biochemical, 635/667 nm fluorescence (AID 1096); conditions: NOTCH3 binding, 635 nm fluorescence, higher = more signal
[20] = small-molecule microarray binders of probe aEGFR, primary screen, biochemical, biotinylated probe, 635/667 nm fluorescence (AID 1097); conditions: higher = more signal;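 also: probe is a biotinylated anti-EGFR antibody binding compounds printed on slides; score combines fluorescence near 667 nm and signal to noise of each spot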

Torsin-1A-interacting protein 2 (Homo sapiens), sequence (Q8NFQ8 whole entry, looked up): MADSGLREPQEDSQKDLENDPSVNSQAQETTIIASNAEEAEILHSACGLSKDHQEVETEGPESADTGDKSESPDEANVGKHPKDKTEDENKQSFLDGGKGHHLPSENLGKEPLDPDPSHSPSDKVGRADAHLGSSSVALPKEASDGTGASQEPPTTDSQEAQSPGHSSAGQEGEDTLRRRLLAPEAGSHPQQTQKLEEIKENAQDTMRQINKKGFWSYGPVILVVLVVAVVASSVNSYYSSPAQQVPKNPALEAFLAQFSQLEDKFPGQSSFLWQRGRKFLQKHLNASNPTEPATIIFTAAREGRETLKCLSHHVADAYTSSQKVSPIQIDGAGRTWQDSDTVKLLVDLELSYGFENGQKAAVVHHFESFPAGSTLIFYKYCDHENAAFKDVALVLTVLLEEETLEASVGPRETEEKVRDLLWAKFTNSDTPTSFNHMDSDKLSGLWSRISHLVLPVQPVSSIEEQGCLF
Pro-neuregulin-1, membrane-bound isoform (Homo sapiens), sequence (Q02297 whole entry, looked up, the tested form may be a part, canonical isoform): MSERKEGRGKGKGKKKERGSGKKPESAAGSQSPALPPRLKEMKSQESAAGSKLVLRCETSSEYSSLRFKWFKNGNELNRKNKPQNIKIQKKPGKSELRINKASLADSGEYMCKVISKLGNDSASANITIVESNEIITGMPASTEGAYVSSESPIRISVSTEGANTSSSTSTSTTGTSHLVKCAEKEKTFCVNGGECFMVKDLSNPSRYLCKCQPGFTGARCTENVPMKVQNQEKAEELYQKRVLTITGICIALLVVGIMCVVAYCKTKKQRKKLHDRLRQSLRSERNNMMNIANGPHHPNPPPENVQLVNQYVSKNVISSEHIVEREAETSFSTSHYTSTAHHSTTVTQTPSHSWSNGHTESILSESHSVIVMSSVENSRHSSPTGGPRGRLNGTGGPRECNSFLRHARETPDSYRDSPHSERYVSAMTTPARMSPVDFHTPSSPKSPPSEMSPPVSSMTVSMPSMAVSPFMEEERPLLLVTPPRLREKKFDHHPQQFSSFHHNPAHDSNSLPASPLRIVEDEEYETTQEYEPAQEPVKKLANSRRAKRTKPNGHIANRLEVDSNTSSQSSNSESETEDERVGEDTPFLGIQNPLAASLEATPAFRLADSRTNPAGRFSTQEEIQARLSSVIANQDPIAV
Neurogenic locus notch homolog protein 3 (Homo sapiens), sequence (Q9UM47 whole entry, looked up): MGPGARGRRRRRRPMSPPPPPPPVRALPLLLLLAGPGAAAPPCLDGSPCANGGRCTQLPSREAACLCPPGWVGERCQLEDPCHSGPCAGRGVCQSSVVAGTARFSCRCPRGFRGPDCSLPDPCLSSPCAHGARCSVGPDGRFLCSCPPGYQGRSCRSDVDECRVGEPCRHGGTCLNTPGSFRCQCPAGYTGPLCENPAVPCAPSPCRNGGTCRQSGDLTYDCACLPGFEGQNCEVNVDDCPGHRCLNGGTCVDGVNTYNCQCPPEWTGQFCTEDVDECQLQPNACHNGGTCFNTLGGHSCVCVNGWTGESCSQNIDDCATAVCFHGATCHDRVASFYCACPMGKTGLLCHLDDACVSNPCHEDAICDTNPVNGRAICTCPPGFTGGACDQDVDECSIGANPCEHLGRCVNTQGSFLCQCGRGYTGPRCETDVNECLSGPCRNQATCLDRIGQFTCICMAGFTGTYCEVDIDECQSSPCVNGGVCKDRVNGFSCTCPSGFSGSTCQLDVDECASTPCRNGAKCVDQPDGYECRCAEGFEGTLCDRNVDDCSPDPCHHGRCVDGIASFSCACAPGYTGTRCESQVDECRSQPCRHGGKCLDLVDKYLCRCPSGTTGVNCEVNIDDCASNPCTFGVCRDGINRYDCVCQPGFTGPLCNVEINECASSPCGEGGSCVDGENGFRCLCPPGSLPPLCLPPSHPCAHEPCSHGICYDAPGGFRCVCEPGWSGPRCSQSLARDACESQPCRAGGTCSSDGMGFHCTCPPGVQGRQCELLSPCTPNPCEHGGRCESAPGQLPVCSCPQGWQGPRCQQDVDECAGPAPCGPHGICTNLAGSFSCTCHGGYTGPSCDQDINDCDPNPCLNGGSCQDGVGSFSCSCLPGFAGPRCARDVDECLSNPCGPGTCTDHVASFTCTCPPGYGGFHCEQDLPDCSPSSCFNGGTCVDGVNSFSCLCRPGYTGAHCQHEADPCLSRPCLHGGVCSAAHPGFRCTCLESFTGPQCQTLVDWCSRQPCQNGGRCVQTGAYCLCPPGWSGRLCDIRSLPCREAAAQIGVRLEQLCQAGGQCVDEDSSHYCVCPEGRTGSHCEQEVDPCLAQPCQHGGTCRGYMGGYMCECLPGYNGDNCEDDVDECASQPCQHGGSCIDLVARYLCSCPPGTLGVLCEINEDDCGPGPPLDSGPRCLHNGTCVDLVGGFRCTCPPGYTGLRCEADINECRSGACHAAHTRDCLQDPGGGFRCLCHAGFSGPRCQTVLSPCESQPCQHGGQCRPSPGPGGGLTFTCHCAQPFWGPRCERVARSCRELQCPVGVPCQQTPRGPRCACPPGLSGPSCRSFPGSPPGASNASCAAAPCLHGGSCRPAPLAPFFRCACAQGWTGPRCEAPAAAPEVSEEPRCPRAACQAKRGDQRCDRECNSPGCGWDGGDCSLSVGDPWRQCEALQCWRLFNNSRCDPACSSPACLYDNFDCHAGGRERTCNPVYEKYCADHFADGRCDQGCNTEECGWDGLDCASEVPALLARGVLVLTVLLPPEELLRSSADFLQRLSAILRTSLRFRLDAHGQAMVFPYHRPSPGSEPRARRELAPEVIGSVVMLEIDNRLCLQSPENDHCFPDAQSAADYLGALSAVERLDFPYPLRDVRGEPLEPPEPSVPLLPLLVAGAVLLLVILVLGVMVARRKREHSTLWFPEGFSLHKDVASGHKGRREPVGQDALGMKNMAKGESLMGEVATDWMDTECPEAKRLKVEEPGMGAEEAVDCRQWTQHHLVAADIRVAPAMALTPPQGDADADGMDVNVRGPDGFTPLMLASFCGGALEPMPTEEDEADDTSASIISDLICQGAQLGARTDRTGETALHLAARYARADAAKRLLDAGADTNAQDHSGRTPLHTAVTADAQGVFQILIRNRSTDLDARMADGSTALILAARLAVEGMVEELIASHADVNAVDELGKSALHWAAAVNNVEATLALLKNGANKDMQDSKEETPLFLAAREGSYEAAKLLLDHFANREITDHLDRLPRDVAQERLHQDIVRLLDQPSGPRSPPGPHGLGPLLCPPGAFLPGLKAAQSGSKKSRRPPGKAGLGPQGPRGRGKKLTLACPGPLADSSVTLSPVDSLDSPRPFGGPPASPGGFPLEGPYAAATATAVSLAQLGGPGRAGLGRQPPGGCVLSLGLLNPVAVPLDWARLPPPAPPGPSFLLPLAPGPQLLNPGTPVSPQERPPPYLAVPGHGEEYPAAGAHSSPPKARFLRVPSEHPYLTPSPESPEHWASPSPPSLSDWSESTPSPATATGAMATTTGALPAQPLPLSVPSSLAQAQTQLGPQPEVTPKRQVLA

Structure (SMILES) | composite z-score [1] | composite z-score [2] | composite z-score [3] | composite z-score [4] | composite z-score [5] | composite z-score [6] | composite z-score [7] | z-score [8] | composite z-score [9] | composite z-score [10] | composite z-score [11] | z-score [12] | z-score [13] | z-score [14] | composite z-score [15] | z-score [16] | composite z-score [17] | composite z-score [18] | composite z-score [19] | composite z-score [20]
COC(=O)C1N=C(c2ccc(OCCCO)cc2)N(c2ccccc2)O1 (stereo not given) | 0.397 | 0.148 | -0.0189 | 1.17 | 1.54 | 1.1 | 0.913 | 2.35 (inactive) | 0.897 | -0.317 | 0.433 | -0.686 (inactive) | -1.16 (inactive) | -0.417 (inactive) | 2.07 | 0.267 (inactive) | 0.156 | 0.981 | 0.698 | 0.271
COC(=O)C1=CC(CCCO)=CC(C)N(Cc2cccc(OC(F)(F)F)c2)C=C1C(=O)OC (stereo not given) | -0.385 | -0.383 | -0.0667 | 0.157 | 0.412 | 2.05 | 1.21 | -0.181 (inactive) | 0.577 | -0.0994 | 0.897 | -0.743 (inactive) | -2.12 (inactive) | 0.219 (inactive) | 2.65 | -1.53 (inactive) | -0.0712 | -0.296 | 0.532 | -0.02
COc1ccc([Si](C)(C)[C@H]2[C@H](CCO)O[C@@]3(C(=O)N(Cc4ccccc4)c4ccc(N5CCOC5=O)cc43)[C@@H]2C)cc1 | -0.226 | 0.0044 | -0.126 | 0.522 | 0.591 | 0.872 | 0.828 | -2.79 (inactive) | 0.135 | -0.226 | 1.13 | 0.948 (inactive) | -0.0089 (inactive) | 16.7 (active) | 1.64 | 0.147 (inactive) | -0.0769 | 0.517 | 1.12 | -0.0152
C=CCC(OC(C)=O)[C@@H]1[C@@H](N(Cc2ccc(-c3cccc(C(F)(F)F)c3)o2)C(=O)c2ccc(C)cc2)c2cc(OCCCO)ccc2N1C(=O)Cc1ccc(OC)cc1 (stereo not given in full) | 0.002 | -0.315 | -0.0639 | 0.0732 | -0.489 | -0.0798 | -0.986 | -0.287 (inactive) | 0.382 | 0.0373 | -0.118 | 0.9 (inactive) | 0.145 (inactive) | 0.0453 (inactive) | -0.639 | 1.34 (inactive) | -0.131 | -0.0236 | -0.0141 | -0.0828
C=C(CCCC)C(=O)CC[C@H](OC(C)=O)c1ccc(OCCO)cc1 | -0.222 | -0.0212 | -0.214 | -0.253 | -0.989 | -0.189 | -0.67 | 0.38 (inactive) | -0.358 | 3.01 | -0.0507 | -1.62 (inactive) | -6.78 (inactive) | -2.54 (inactive) | -0.835 | 2.19 (inactive) | -0.269 | -0.469 | -0.829 | -0.16
O=C1O[C@H](c2ccccc2)[C@H](c2ccccc2)N2[C@H]1[C@@H](C(=O)Nc1nc3ccccc3s1)[C@]1(C(=O)Nc3ccc(C#CC4=CCCCC4)cc31)[C@H]2c1ccc(O)cc1 | -0.384 | 0.255 | -0.0281 | 0.352 | 0.747 | 1.44 | 1.1 | -0.305 (inactive) | 0.845 | -0.0994 | 1.55 | 0.556 (inactive) | 0.589 (inactive) | 0.401 (inactive) | 2.88 | 1.97 (inactive) | -0.12 | 1.1 | 1.06 | -0.0679
[N-]=[N+]=Nc1ccccc1[C@@H]1OC(c2ccc(OCCCO)cc2)=N[C@]1(Cc1ccccc1)C(=O)NCc1ccccc1 | 0.97 | 1.72 | 0.0653 | 0.371 | 1.59 | 1.6 | 1.2 | -1.2 (inactive) | 1.21 | 0.0614 | 1.47 | -1.79 (inactive) | -0.27 (inactive) | 3.07 (inactive) | 3.43 | -0.0484 (inactive) | 0.298 | 0.849 | 1.11 | 0.454
C=CCC(OC(C)=O)[C@@H]1[C@@H](N(Cc2ccc(-c3cccc(C(F)(F)F)c3)o2)C(=O)Cc2ccc(OC)cc2)c2cc(OCCCO)ccc2N1C(=O)Cc1ccc2ccccc2c1 (stereo not given in full) | -0.131 | -0.919 | -0.0715 | -0.139 | -0.696 | 0.465 | 0.113 | -0.734 (inactive) | 0.069 | 0.0505 | 0.466 | 0.807 (inactive) | 0.243 (inactive) | -0.386 (inactive) | 0.958 | -0.406 (inactive) | -0.0654 | -0.621 | -0.246 | -0.217
O=C(O)[C@H]1C[C@H]2C(=O)N[C@@H](Cc3ccccc3)C(=O)N2[C@H]1c1cccc(OCCO)c1 | 0.07 | 0.96 | -0.0246 | 0.495 | -0.116 | 0.154 | 1.44 | 5.68 (inactive) | 0.309 | 0.188 | 1.46 | 0.893 (inactive) | -1.11 (inactive) | -0.629 (inactive) | 2.14 | 0.446 (inactive) | 0.127 | 1.74 | 0.814 | 0.206
NC(=O)N1C(=O)C2C(C1=O)C1C=C(CCCO)C2C(C2CC2)N1Cc1cccc(OC(F)(F)F)c1 (stereo not given) | -0.284 | 0.497 | -0.139 | -0.238 | -0.22 | 1.95 | 1.3 | 0.0154 (inactive) | -0.108 | -0.122 | 0.639 | -0.897 (inactive) | -0.497 (inactive) | -1.47 (inactive) | 2.63 | -0.284 (inactive) | -0.249 | -0.0319 | -0.538 | -0.184
